This test has as its system MILI (PIWIL2) piRISC loaded with L1MC piRNA (26 nt). The experiment in a line: pre-steady-state target cleavage rate (min^-1); guide: L1MC piRNA 5'p-UAACUAAAUACUAUGCAAGCUGUAGG; MIWI and MILI are mouse PIWI proteins and EfPiwi is from a freshwater sponge; tags in brackets are library labels; higher = faster piRNA-guided slicing of the target. The method, boiled down: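 With or without 500 nM GTSF1 partner protein, 1 nM active affinity-purified piRISC carrying one synthetic guide was mixed with 0.1 nM transcribed, DNA-blocked target RNA library in HEPES–potassium acetate buffer at 33 °C for 0–8 or 0–960 min. Uncleaved targets were sequenced and normalised to depth and to weakly complementary targets, three trials were pooled, and k3 was capped at 0.0001 min^-1. The pre-steady-state cleavage rate came from a burst-and-steady-state fit.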

Setting [1] is: auxiliary factor: 500 nM mouse GTSF1.
[2] abbreviates: auxiliary factor: none (no GTSF1).

± gives the standard deviation.

Regarding UCCUGGAACAGCUUGGUAAGUAUUUAGUAA, the “pre-steady-state target cleavage rate” value by setting is: under setting [1], 0.11 ± 0.017; under setting [2], 0.00425 ± 0.0016.
On the same counts, the results for UCCUGGAUGUGCAUGCAUAGUAUUUUGUUA are 0.0798 ± 0.018 and 0.00327 ± 0.0032.
The corresponding values for UCCUGGAUGUCGUUGCAUAGUAUUUCAGUUA are 0.0621 ± 0.017 and 0.00397 ± 0.0033.
On the same counts, the results for UCCUGGAUCAGCUUGCUAGUAUUUAGUUA are 0.0105 ± 0.0043 and 0.00365 ± 0.0022.
In the case of UCCUGGAUGUCGUAGCAUAGUAUUAAGUUA, the “pre-steady-state target cleavage rate” value was 0.0506 ± 0.013 under setting [1] and 0.00246 ± 0.0024 under setting [2].
The corresponding values for UCCUGGAUGUGCUUGCUUAGUUUUUAGUUA are 0.011 ± 0.0063 and 0.00656 ± 0.0028.
On the same counts, the results for UCCUGGAUGUCGAUGCAUAGUUUUUAGUUA are 0.0108 ± 0.0042 and 0.0052 ± 0.002.
As for UCCUGGAUGAGCUUGGUUAGUAUUUAGUAA, the “pre-steady-state target cleavage rate” value was 0.175 ± 0.027 under setting [1] and 0.0063 ± 0.0023 under setting [2].
With UCCUGGAUGUGCUUGCAAAGUAUUUAGUAA, the “pre-steady-state target cleavage rate” value is 0.033 ± 0.0074 under setting [1] and 0.00287 ± 0.0025 under setting [2].
On the same counts, the results for UCCUGGAUCUCGUUGCAUAGUAUUUAGUAA are 0.114 ± 0.018 and 0.003 ± 0.0027.
In the case of UCCUGGAUGAGCUUGCUAAGUAUUUAGUUA, the “pre-steady-state target cleavage rate” value by setting is: under setting [1], 0.0294 ± 0.0061; under setting [2], 0.00602 ± 0.0023.
The corresponding values for UCCUCCUACAGCUUGGAUAGUAAUUAGUUA are 0.25 ± 0.024 and 0.00499 ± 0.0021.
For UCCUGGAUGAGCUUCCUUAGUAUUUAGUUA, the “pre-steady-state target cleavage rate” value runs as follows: under setting [1], 0.132 ± 0.019; under setting [2], 0.00577 ± 0.0024.
As for UCCUGGAUGACCUUGCAUUGUAUUUAGUUA, the “pre-steady-state target cleavage rate” value by setting is: under setting [1], 0.0617 ± 0.0098; under setting [2], 0.00446 ± 0.0029.
With UCCUGGAUGUGCUUGCAUUGUAUUAAGUUA, the “pre-steady-state target cleavage rate” value runs as follows: under setting [1], 0.0663 ± 0.014; under setting [2], 0.00354 ± 0.0033.
As for UCCUGGAUGUCCUAGCAUAGUAAUUAGUUA, the “pre-steady-state target cleavage rate” value under setting [1] is 0.0282 ± 0.01 and the “pre-steady-state target cleavage rate” value under setting [2] was found to be 0.00305 ± 0.0025.
Take UCCUGGAACAGCUAGCAUAGUUUUUAGUUA: the “pre-steady-state target cleavage rate” value is 0.0448 ± 0.0092 under setting [1] and 0.00311 ± 0.0024 under setting [2].
The corresponding values for UCCUGGAUGUCGUUGCAUAGUAUUUAGUCUA are 0.013 ± 0.0062 and 0.00433 ± 0.0036.
The corresponding values for UCCUGGUACAGCAUGCAUAGUAUUUUGUUA are 0.11 ± 0.022 and 0.00364 ± 0.0034.
With UCCUGGAUGAGGUUGCAUAGUAUUUUGUUA, the “pre-steady-state target cleavage rate” value is 0.0801 ± 0.024 under setting [1] and 0.00402 ± 0.0029 under setting [2].
